From PubChem BioAssay AID709 (SRMLSC, 2007)
The whole screen tested about 65,000 compounds, of which about 3,600 (5.5%) were called active. The sample as a whole holds a higher share of actives than the screen did. A number with no mark means an inactive call.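 The calls were made as follows: active = at 10 µM, mean starting fluorescence two-fold or more over control wells; inactive = the rest.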

Assay: intrinsic fluorescence of library compounds, ex339/em460 – biochemical, MLSMR library, data from DPM-DC assay, artefact control, profiling panel (AID 709);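 also: signal is the first read of a kinetic run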
Details: compound autofluorescence, ex339/em460 nm, NADH buffer; at 10 µM; active compounds read high; 1 = no-compound wells, NADH background

| Compound | fluorescence fold increase |
| --- | --- |
| COC(=O)COc1ccc(S(=O)(=O)Nc2ccc(NC(C)=O)cc2)cc1 | 1.1 |
| COc1ccc(NC(=O)CN2CCN(S(=O)(=O)c3ccc(F)cc3)CC2)cc1Cl | 1.01 |
| Cc1nc2nc(COc3ccccc3)[nH]n2c(=O)c1Cc1ccccc1 | 1.09 |
| Cc1nc(SC(C)C)[nH]c(=O)c1Cc1ccccc1 | 1.11 |
| CN(C(=O)COc1ccccc1)c1nnc(-c2ccncc2)s1 | 5 (active) |
| CSCCC(NC(N)=O)C(=O)N(C)CC(=O)Nc1ccc(C)cc1 (stereo unspecified) | 0.91 |
| O=C(NCc1ccccn1)c1ccc2nc(-c3ccco3)c(-c3ccco3)nc2c1 | 1.72 |
| COc1ccc(OC)c(NC(=O)CSc2nc(N)c(-c3ccccc3)c(=O)[nH]2)c1 | 1.08 |
| COCCn1c(=O)[nH]c2cc(C(=O)NCc3cccnc3)ccc2c1=O | 1.48 |
| O=C(NCc1ccco1)c1cc(-c2cccnc2)nc2ccc(Cl)cc12 | 1.17 |
| CCOC(=O)N1CCN(C(=O)CNC(=O)Cc2ccc(Cl)cc2)CC1 | 1.08 |
| CC1=Nn2c(nnc2-c2ccccc2)SC1 | 1 |
| CC(C)C1C2=C(CC(C)(C)CC2=O)ON1c1ccccc1 (stereo unspecified) | 1.9 |
| CCN(c1ccccc1)S(=O)(=O)c1cccc(C(=O)O)c1 | 0.98 |
| CCCOP(=O)(c1ccc(N(C)C)cc1)C(O)c1cc(OC)c(OC)c(OC)c1 (stereo unspecified) | 1.13 |
| CCOc1ccc2nc(NCCNS(=O)(=O)c3ccccc3)c(C#N)cc2c1 | 3.3 (active) |

| Compound | fluorescence fold increase |
| --- | --- |
| CC(C)NS(=O)(=O)c1ccc(NC(=O)c2cccnc2)cc1 | 1.03 |
| CCOC(=O)N1CCN(C(=O)c2ccc(S(=O)(=O)c3ccc(C)cc3)c(NC(C)=O)c2)CC1 | 1.2 |
| COC(=O)Cc1csc(Nc2c(C)n(C)n(-c3ccccc3)c2=O)n1 | 1.09 |
| c1coc(-c2nc3nc4ccccc4n3nc2-c2ccco2)c1 | 0.92 |
| c1ccc2[nH]c(-c3nc4ccccc4[nH]3)nc2c1 | 2.21 (active) |
| O=C(Nc1ncc2c(n1)CC(c1ccco1)CC2=O)c1ccc(Cl)cc1 (stereo unspecified) | 1.05 |
| CCOC(=O)c1ccn(-c2nc(-c3ccco3)cc(C(F)(F)F)n2)n1 | 2.09 (active) |
| CCCn1c(=O)c2[nH]c(C3CCCC3)nc2n(CCC)c1=O | 1.03 |
| COc1ccc2oc(=O)c(C(=O)N3CCN(c4ccccc4F)CC3)cc2c1 | 1.41 |
| COc1cc(OC)cc(C(=O)Nc2ncc3c(n2)CC(C)(C)CC3=O)c1 | 1.1 |
| CC(C)C(NC(=O)c1cccc(S(=O)(=O)N2CCOCC2)c1)C(=O)NCCc1ccccn1 (stereo unspecified) | 1.06 |
| COc1cc2c(cc1NC(=O)CN1CCN(S(=O)(=O)c3ccc(F)cc3)CC1)oc1ccccc12 | 2.72 (active) |
| COCCn1c(C)cc(C(=O)CSc2ncnc3sc4c(c23)CCC4)c1C | 1.55 |
| Fc1c(F)c(C(F)(F)F)c(F)c(F)c1N1CCN(c2ccc3nnc(C(F)(F)F)n3n2)CC1 | 1.93 |
| Cc1ccc(OCC(=O)Nc2ccc(-c3nc4ncccc4o3)cc2)cc1 | 3.7 (active) |
